Inconclusive results are not listed. Active and inactive are the calls of the source. Rule for the calls: active = hit-call score of the fitted dose curve at least 0.9, where 1 is the maximum; inconclusive = response in the unintended direction; inactive = score below 0.9.
Test: Tanguay_ZF_120hpf_YSE_legacy: (Legacy) Oregon State University Tanguay Lab 120 Hour Post-fertilization zebrafish Assay for Yolk Sac Edema (AID 2283634);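 for AC50: actives raise the incidence of yolk sac edema above the DMSO baseline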
Description: Tanguay_ZF_120hpf_legacy is a whole embryo, multiplexed endpoint assay using zebrafish larvae exposed for 120 hours post fertilization on a 96-well plate.Tanguay_ZF_120hpf_YSE_legacy is one of one assay component(s) measured or calculated from the Tanguay_ZF_120hpf_legacy assay. It is designed to make measurements of zebrafish development as detected with brightfield microscopy of developing zebrafish embryos.Data from the assay component Tanguay_ZF_120hpf_YSE_legacy was analyzed into 1 assay endpoints. This assay endpoint, Tanguay_ZF_120hpf_YSE_legacy, was analyzed in the positive analysis fitting direction relative to DMSO as the negative control and baseline of activity. Using a type of morphology reporter, gain-of-signal activity can be used to understand changes in developmentals as they relate to the whole embryo. To generalize the intended target to other relatable targets, this assay endpoint is annotated to the zebrafish development intended target family, where the subfamily is extra-embryonic membrane development.
Zebrafish husbandry: Tropical 5D wild-type adult zebrafish were housed in at an approximate density of 1000 per 100 gallon tank at the Sinnhuber Aquatic Research Laboratory, Oregon State University, Corvallis, OR. Each tank was kept at standard laboratory conditions of 28C on a 14-h light/10-h dark photoperiod in fish water consisting of reverse osmosis water supplemented with a commercially available salt (Instant Ocean). Spawning funnels were placed into the tanks the night prior, and embryos were collected and staged. To increase bioavailability, the chorion was enzymatically removed using pronase (63.6mg/ml, >/= 3.5U/mg, Sigma-Aldrich: P5147) at 4 hours post fertilization (hpf) using a custom automated dechorionator.Chemical exposures: Six hpf dechorionated embryos were placed 1 embryo per well in a 96-well plate prefilled with 90 ul of EM using automated embryo placement systems (AEPS). Ten microliters of each row of dilution plate 2 was added to 2 exposure plates. The final DMSO concentration used was 0.64% (vol/vol). Thirty-two embryos were also exposed to 5uM trimethyltin chloride (positive control). Plates were sealed to prevent evaporation and foil covered to reduce light exposure and kept in a 28C incubator. Embryos were statically exposed until 120 hpf. At 24 hpf, embryos were assessed for photomotor response using a custom photomotor response analysis tool (PRAT) and for developmental toxicity endpoints (MO24: mortality at 24 hpf, DP: developmental progression, SM: spontaneous movement, and NC: notochord distortion). At 120 hpf, locomotor activity was measured using Viewpoint Zebralab and assessed for 18 endpoints. Zebrafish acquisition and analysis program (ZAAP), a custom program designed to inventory, acquire, and manage zebrafish data, was used to collect developmental endpoints as either present or absent (i.e., binary responses were recorded). If mortality occurred for an embryo (at either 24 or 120 hpf), the non-mortality endpoints were not measured.

| SMILES | outcome | AC50 |
| --- | --- | --- |
| CCCCCCCCCCCCc1cccc(S(=O)(=O)O)c1 | inactive | – |
| CN(C)C(=S)S | – | 8.26 µM (active) |
| COc1ccccc1N | inactive | – |
| CC(C)(C)c1ccccc1O | inactive | – |
| OCCN(CCO)CCO | inactive | – |
| Oc1c(Cl)cc(Cl)cc1Cl | inactive | – |
| Clc1cccc(Cl)c1Cl | inactive | – |
| Oc1cc(Cl)c(Cl)cc1Cl | inactive | – |
| Clc1cccc(Cl)c1 | inactive | – |
| N#Cc1cccnc1 | inactive | – |
| O=C(O)C1(c2ccc3c(c2)OC[C@H](Cc2ccc(-c4ccccc4)cc2)[C@H]3O)CCCC1 | inactive | – |
| O=C(N[C@H]1CN2CCC1CC2)c1ccc2c(c1)OCCO2 | inactive | – |
| Cc1cc(C)cc(C)c1 | inactive | – |
